The results in this text go back to PubChem BioAssay AID504710 (Sanford-Burnham Center for Chemical Genomics, 2011).

Structures are written as SMILES. The source made the active and inactive calls.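 The calls were made as follows: active = inhibition reaching about 16% in any single replicate (limit read from the data); inactive = the rest.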

In this assay the target is Hexokinase HKDC1 (Homo sapiens) (UniProt Q2TB90). The assay is described as follows: compounds lowering human HKDC1 activity – biochemical, single concentration, confirmation (AID 504710). The conditions noted are these: recombinant HKDC1, G6PDH/diaphorase/resazurin fluorescence; at 20 µM; stronger effect = higher value. In general terms: The colour change of resazurin is a common sign of viable cells or microbes.
Chain of Hexokinase HKDC1 (Homo sapiens) (Q2TB90 whole entry, looked up): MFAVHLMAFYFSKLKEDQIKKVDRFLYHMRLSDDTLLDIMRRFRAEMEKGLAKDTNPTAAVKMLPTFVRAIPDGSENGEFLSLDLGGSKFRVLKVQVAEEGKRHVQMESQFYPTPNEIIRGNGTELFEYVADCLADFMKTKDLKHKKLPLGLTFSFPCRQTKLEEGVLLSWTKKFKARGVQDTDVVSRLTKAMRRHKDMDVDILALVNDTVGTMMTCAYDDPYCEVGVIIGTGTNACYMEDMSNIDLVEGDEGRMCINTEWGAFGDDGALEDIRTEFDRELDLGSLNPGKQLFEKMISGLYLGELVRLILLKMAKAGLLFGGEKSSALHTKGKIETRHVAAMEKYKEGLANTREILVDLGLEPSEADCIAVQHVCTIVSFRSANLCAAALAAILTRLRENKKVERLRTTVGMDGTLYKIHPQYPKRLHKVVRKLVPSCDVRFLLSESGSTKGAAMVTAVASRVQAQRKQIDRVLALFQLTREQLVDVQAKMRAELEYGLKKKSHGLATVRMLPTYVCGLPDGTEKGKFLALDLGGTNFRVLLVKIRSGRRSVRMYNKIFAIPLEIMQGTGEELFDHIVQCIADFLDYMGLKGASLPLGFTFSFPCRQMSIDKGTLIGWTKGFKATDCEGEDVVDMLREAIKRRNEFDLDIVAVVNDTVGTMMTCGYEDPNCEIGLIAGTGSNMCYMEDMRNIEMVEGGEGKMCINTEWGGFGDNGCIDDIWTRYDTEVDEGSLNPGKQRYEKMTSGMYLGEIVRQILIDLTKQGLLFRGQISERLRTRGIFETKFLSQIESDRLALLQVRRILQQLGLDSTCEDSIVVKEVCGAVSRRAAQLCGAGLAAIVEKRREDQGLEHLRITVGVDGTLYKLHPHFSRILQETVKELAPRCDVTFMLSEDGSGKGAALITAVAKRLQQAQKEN

Broadly, the inhibition is the drop in the measured response relative to a control, in per cent. On to `COc1ccc(NC(=O)CSc2ccc(-c3ccco3)nn2)cc1OC`, for which the inhibition was 44% (active).
For `COC1(NS(=O)(=O)c2ccc(Br)cc2)C(C)=CC(=O)C=C1C` the value was 26.3% (active); for `COc1cc(/C=C2/C(=O)NN(c3ccc(Cl)c(Cl)c3)C2=O)cc([N+](=O)[O-])c1O`, 33.1% (active).
Consider `Oc1ccc(/C=N/NC(=S)Nc2cccnc2)c(O)c1`, for which the inhibition is 14.6% (active).
For `Cn1c2ccccc2c(=O)c2c(=O)n(-c3ccc(F)cc3)c(-c3cccs3)nc21` the value was 66% (active); for `COC(=O)c1cc(C)nc2c1C(=O)C(=O)C=C2N1CCOCC1`, 65.8% (active).
For `COC(=O)c1ccccc1NC1=C/C(=N\S(=O)(=O)c2cccs2)c2ccccc2C1=O`, the inhibition was 62.6% (active).
On to `O=C1C(SCCO)=C(SCCO)C(=O)c2ccccc21`, for which the inhibition was 84.1% (active).
For `CC(=O)n1cc(N(C(=O)CCl)c2ccc([N+](=O)[O-])cc2)c2ccccc21` the value was 40.9% (active); for `COC(=O)c1ccccc1NC1=C/C(=N\S(=O)(=O)c2ccc(C(=O)O)cc2)c2ccccc2C1=O`, 86% (active).
Next, `CCCc1nc2c(c(=O)c3ccccc3n2C)c(=O)n1-c1ccc(F)cc1`: 58.5% (active); `NC(=NCc1ccc2c(c1)OCO2)NC(=O)c1ccccc1`: 16.7% (active).
Next, `COc1ccc(NC(=O)CSc2ccc(-c3ccco3)nn2)c(OC)c1`: 70.8% (active); `O=C(O)c1cc(O)c2c(c1)[C@@H]([C@H]1c3cc(C(=O)O)cc(O)c3C(=O)c3c(O[C@@H]4O[C@H](CO)[C@@H](O)[C@H](O)[C@H]4O)cccc31)c1cccc(O[C@@H]3O[C@H](CO)[C@@H](O)[C@H](O)[C@H]3O)c1C2=O`: 34.1% (active).
